Experimental findings from PubChem BioAssay (NCATS) are described below.

The nature of test [1]: Cell Viability - BJ (AID 421; calls by dose curve;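 further: potency means the concentration at half of the fitted maximal effect; cells exposed to compound for 40 hours at 37 °C before readout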). To be noted: BJ fibroblast viability, qHTS. In short, it runs like this: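 Normal human BJ foreskin fibroblasts, 1500/well in complete medium, treated 40 hr at 37 °C. Cellular ATP by CellTiter-Glo luminescence; normalized to DMSO and 100 uM tamoxifen, AC50 from Hill fit.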
A general note: In qHTS, concentration-response curves come from the screen itself.

The nature of test [2]: Cell Viability - Hek293 (AID 427;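 active means compounds whose dose-response curve shows a full or clear partial loss of cell viability, called from curve shape rather than a numeric limit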;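 further: potency means the concentration at half of the fitted maximal effect; cells exposed to compound for 40 hours at 37 °C before reading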). To be noted: qHTS. In short, it runs like this:
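HEK293 cells in complete medium were exposed to compound for 40 hr at 37 °C, then cellular ATP was read by CellTiter-Glo luminescence. Data were normalized to DMSO (basal) and 100 uM tamoxifen (100% inhibition), and AC50 came from Hill fits.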

Test [3] can be described thus: Cell Viability - MRC5 (AID 434; calls by dose curve;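 further: potency means the concentration at half of the fitted maximal effect; potency reflects cytotoxicity seen as loss of intracellular ATP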). To be noted: MRC5 lung fibroblast viability, qHTS. The essentials:
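Decrease in intracellular ATP, quantified by luciferase light output, reflects compound toxicity toward MRC5 cells exposed for 40 hr in complete culture medium. Concentration-response curves, scaled between DMSO and 100 uM tamoxifen, gave AC50 values.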

Test [4] in a line: Cell Viability - SK-N-SH (AID 435; calls by dose curve;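 further: potency means the concentration at half of the fitted maximal effect; compound exposure lasted 40 h at 37 °C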). To be noted: SK-N-SH neuroblastoma cell viability qHTS. The essentials: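 CellTiter-Glo ATP luminescence, 20 min RT read; cells pre-plated 5 hr, compound 40 hr at 37 °C, 1500 cells/well, complete medium. Normalized DMSO = 0, 100 uM tamoxifen = 100% inhibition; Hill-fit AC50.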
The nature of test [5]: Cell Viability - N2a (AID 540).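 Further: plate controls were DMSO alone for no effect and tamoxifen control for full effect; nearly all actives have a fitted effect of over 45% in size.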 The conditions noted are these: N2a mouse neuroblastoma cell viability; activity change, negative = cytotoxicity: at 92.2 µM (top of the series). The essentials:
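CellTiter-Glo ATP luminescence, read 20 min after reagent at room temperature, reported viability following 40 h compound treatment at 37 °C. N2a mouse neuroblastoma cells seeded 1500/well; Hill equation gave AC50.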

Test [6] in a line: Cell Viability - NIH 3T3 (AID 541).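 Further: plate controls were DMSO alone for no effect and tamoxifen positive control for full effect; nearly all actives have a fitted effect of over 25% in size.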 To be noted: NIH 3T3 cell viability, qHTS; activity change, negative = cytotoxicity: at 92.2 µM (top of the series). In short, it runs like this:
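Intracellular ATP (CellTiter-Glo luminescence, 20 min at room temperature) measured after 40 hr compound exposure at 37 °C of 1000 NIH 3T3 mouse fibroblasts/well in complete medium; AC50 derived by Hill-equation modelling of qHTS concentration-response curves.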

A short description of test [7]: Cell Viability - Renal Proximal Tubule (AID 545).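 Further: 0% = DMSO only and -100% = 100 µM tamoxifen; nearly all actives have a fitted effect of over 40% in size.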 To be noted: renal proximal tubule cells viability; activity change, negative = cytotoxicity: at 91.7 µM (top of the series) unless noted. In short, it runs like this:
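Rat kidney proximal tubule cells, freshly isolated; 1000 cells/well, 5 hr settle, compound 40 hr 37 °C. CellTiter-Glo 20 min RT, luminescence read. AC50 by standard Hill fit.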

A short description of test [8]: Cell Viability - Mesenchymal (AID 546).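 Further: cells exposed to compound for 40 hours before reading; 0% = DMSO only and -100% = 100 µM tamoxifen.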 The conditions noted are these: mesenchymal cells viability, qHTS; activity change, negative = cytotoxicity: at 91.7 µM (top of the series). The essentials:
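In this qHTS cytotoxicity format, glomerulus-derived human mesenchymal kidney cells received compound for 40 hr, then luciferase-based ATP quantitation. Concentration-response data were fitted with the Hill equation.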

A short description of test [9]: Cellular Toxicity (caspase-3) Renal Proximal Tubule (AID 667).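 Further: cells exposed to compound for 16 hours at 37 °C before detection; 0% = DMSO basal and 100% = 10 µM staurosporine.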 The conditions noted are these: renal proximal tubule cells; at 91.7 µM (top of the series) unless noted. In short, it runs like this: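 Luminescent caspase 3/7 signal from peptide-aminoluciferin cleavage measures apoptosis in freshly isolated rat kidney proximal tubule cells after 16 h compound exposure. Concentration-response data are normalized to DMSO and 10 uM staurosporine, and AC50 values come from Hill equation fits.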

Test [10] in a line: MultiTox-Fluor Cytotoxicity Assay - LYMP1-002 - Live Cells (AID 955). Further: on the % scale 0 is the no-effect control and ±100 the full control effect. To be noted: LYMP1-002 lymphoblastoid live-cell protease fluorescence viability; series mostly up to 46.1 µM. The essentials:
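After 16 h compound exposure at 37 C, live LYMP1-002 lymphoblastoid cells (2500/well) were quantified by cleavage of cell-permeant GF-AFC substrate, read at 405/510 nm after 60 min. Concentration-response fitted with Hill equation for AC50.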

Test [11] can be described thus: MultiTox-Fluor Cytotoxicity Assay - LYMP1-003 - Live Cells (AID 962). Further: potency means the concentration at half of the fitted maximal effect. The conditions noted are these: LYMP1-003 lymphoblastoid cells, MultiTox-Fluor live-cell protease fluorescence; series mostly up to 92.2 µM. In short, it runs like this: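 Live-cell protease activity (GF-AFC substrate, 405/510 nm, 60 min at room temperature) after 16 h, 37 C compound exposure of human lymphoblastoid LYMP1-003 cells; concentration-response fitted to the Hill equation for AC50.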

Test [12] can be described thus: Cell Viability - LYMP2-008 (AID 980). Further: nearly all actives have a fitted effect of over 60% in size. Further: potency means the concentration at half of the fitted maximal effect. On activity change, negative = cytotoxicity: on the % scale 0 is the no-effect control and ±100 the full control effect. The conditions noted are these: LYMP2-008 lymphoblastoid cell viability, qHTS; series mostly up to 92.2 µM. In short, it runs like this: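 Cytotoxicity determined from ATP-dependent luciferase luminescence (CellTiter-Glo) following 24 h compound exposure of human lymphoblastoid LYMP2-008 cells at 37 C. Concentration-response data fitted to the Hill equation to give AC50.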

Test [13] can be described thus: qHTS assay for environmental chemicals that activate the Aryl hydrocarbon Receptor (AhR) signaling pathway (AID 651777). Further: % of control where 0% means no effect; nearly all actives have a fitted effect of over 15% in size. To be noted: 1A2-DRE human hepatoma cells, luciferase, 24 h; activation: active compounds read high. The essentials: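 Following a 24 hr incubation with test chemicals at 37 C and 5% CO2, 1A2-DRE human hepatoma cells received One-Glo reagent; after 30 min at room temperature, luciferase output reflected CYP1A2 induction via AhR.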

A short description of test [14]: qHTS assay for small molecule agonists of the antioxidant response element (ARE) signaling pathway measured by Nrf2-dependant transcriptional activity - cell viability counter screen (AID 720653; active means well fitted curve in the direction sought with a large enough effect in the repeat runs; an effect the other way counts as inactive or inconclusive; further: on the % scale 0 is the no-effect control and ±100 the full control effect). The conditions noted are these: ARE-bla HepG2 viability, CellTiter-Glo ATP luminescence, 16 h; max response: active compounds read low. In short, it runs like this:
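ARE-bla HepG2 cells (2,000/well) rested 5 hrs at 37C/5% CO2, then exposed to compounds in DMSO for 16 hrs. Viability was read in the same wells as intracellular ATP by luminescence, 30 min at room temperature after reagent addition.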

Test [15] concerns the target Alpha-galactosidase (Coffea arabica) (UniProt Q42656). Kind of test: Counterscreen for Glucocerebrosidase Inhibitors: qHTS Assay for Coffee Bean alpha-Galactosidase at pH 4.5 (AID 957).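 Further: plate controls were enzyme alone for no effect and no enzyme for full effect.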 The conditions noted are these: purified coffee bean alpha-galactosidase, fluorogenic substrate; series mostly up to 76.9 µM. The essentials: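 Fluorogenic qHTS at pH 4.5 (citrate buffer with Tween-20): 2 nM enzyme, 80 uM 4-MU-alpha-galactoside substrate, compound titrated 0.7 nM to 77 uM, 20 min room temperature. Glycine/NaOH stop; 4-MU read Ex 365/Em 440; Hill-equation AC50 against no-enzyme and enzyme controls.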
In general terms: Counterscreens check selectivity or assay interference.

For test [16] the target is unchanged. The test can be described thus: Counterscreen for Glucocerebrosidase Inhibitors: qHTS Assay for Coffee Bean alpha-Galactosidase at pH 5.9 (AID 998).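 Further: plate controls were uninhibited enzyme for no effect and no-enzyme basal signal for full effect.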 To be noted: coffee bean alpha-galactosidase enzyme assay; series mostly up to 76.9 µM. In short, it runs like this: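 In 50 mM citric acid pH 5.9 with 0.005% Tween-20, coffee bean enzyme hydrolyses 80 uM 4-MU alpha-D-galactopyranoside over 20 min at RT. Activity is normalized to controls; AC50 comes from Hill-modelled concentration-response data.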

Test [17] addresses Ubiquitin carboxyl-terminal hydrolase 1 (Homo sapiens) (UniProt O94782). Kind of test: Inhibitors of USP1/UAF1: Pilot qHTS (AID 504865).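 Further: rhodamine fluorescence freed from ubiquitin-rhodamine substrate followed over time; top concentration of the series differs between compounds; on the % scale 0 is the no-effect control and ±100 the full control effect; nearly all actives have a fitted effect of over 35% in size.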 The conditions noted are these: purified USP1/UAF1, Ub-rhodamine cleavage fluorescence; series mostly up to 114 µM. The essentials:
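1nM USP1/UAF1 + cpd, 15 min RT; start w/ Ub-Rho 150nM final; kinetic FL 480/540 nm, 6 reads q60 s. Buffer 50mM HEPES pH 7.8, 0.5mM EDTA, 1mM TCEP, 0.01% Tween-20, 0.1 mg/ml BSA.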

Test [18] is described as follows: Validation screen for inhibitors of Lassa infection (AID 463096; calls by dose curve; further: on the % scale 0 is the no-effect control and ±100 the full control effect). To be noted: Lassa virus infection, cell-based; series mostly up to 46.1 µM.

Where “and” joins values, the source holds several entries; their conditions need not be identical. Identical values can stand only once. A number with no mark means an inactive call. Records with an inconclusive call do not appear. Calls of active or inactive are those of the source. Unless noted, the call rests on the fitted dose curve; in most records, active means well fitted curve in the direction sought with a large enough effect; inconclusive means small, poorly fitted or top-dose-only effect, or another doubt; inactive means no such curve, though single readings can be large; an effect the other way counts as inactive or inconclusive. A value given as a limit tells only on which side of the number the result lay.

Sequence of Alpha-galactosidase (Coffea arabica) (Q42656 whole entry, looked up): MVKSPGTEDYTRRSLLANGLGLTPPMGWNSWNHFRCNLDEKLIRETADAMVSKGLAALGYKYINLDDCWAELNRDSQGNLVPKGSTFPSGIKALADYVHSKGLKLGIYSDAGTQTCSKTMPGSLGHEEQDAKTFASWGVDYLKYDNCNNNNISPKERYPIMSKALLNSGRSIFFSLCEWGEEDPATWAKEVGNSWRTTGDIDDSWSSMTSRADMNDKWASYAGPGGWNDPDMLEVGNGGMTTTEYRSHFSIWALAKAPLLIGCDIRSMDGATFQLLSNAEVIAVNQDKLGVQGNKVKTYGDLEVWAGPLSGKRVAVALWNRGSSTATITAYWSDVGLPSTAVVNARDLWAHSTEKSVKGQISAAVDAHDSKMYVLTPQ
Sequence of Ubiquitin carboxyl-terminal hydrolase 1 (Homo sapiens) (O94782 whole entry, looked up): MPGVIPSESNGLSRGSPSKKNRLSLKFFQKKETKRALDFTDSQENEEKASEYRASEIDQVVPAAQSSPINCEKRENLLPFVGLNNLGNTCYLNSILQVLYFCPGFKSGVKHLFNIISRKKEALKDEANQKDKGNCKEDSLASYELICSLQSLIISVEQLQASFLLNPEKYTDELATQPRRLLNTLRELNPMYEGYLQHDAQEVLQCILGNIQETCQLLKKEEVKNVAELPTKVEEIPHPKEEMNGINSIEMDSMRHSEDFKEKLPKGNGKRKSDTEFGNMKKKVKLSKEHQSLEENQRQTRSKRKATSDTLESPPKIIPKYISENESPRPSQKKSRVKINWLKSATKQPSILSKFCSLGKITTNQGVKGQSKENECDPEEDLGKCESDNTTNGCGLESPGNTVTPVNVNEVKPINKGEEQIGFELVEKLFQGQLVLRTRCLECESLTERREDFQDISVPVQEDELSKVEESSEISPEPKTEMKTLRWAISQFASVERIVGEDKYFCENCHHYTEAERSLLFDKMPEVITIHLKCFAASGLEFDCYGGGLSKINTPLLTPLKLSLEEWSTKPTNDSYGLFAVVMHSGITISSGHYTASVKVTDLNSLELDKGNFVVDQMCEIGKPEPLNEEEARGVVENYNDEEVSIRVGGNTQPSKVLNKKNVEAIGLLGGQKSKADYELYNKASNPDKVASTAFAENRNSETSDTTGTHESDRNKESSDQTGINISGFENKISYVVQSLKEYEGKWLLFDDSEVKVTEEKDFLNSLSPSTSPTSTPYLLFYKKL

In the case of `Clc1ccc(C(c2ccc(Cl)cc2)C(Cl)Cl)cc1`, the Potency in test [1] is 55 µM (active); in test [2] it was 45.4 µM (active); in test [3], 45.4 µM (active); in test [4] it was 43.5 µM (active). In addition, the activity change, negative = cytotoxicity in [5] was -102% (active); in test [7], -88.1% (active). Moreover, the Potency result in test [6], in test [8], in [10], in [11] and in test [12] was “inactive” each time. The caspase-3 activation in [9] was 152% (active). Moreover, the activation in test [13] was 0.923% and 0.102%. The max response in test [14] was -1.77% and -12.4%.

In the case of `CC(C)CC(C)Nc1ccc(Nc2ccccc2)cc1` (configuration not stated), the results for the Potency in [1], in test [11] and in test [12] were > 92 µM, 50.1 µM (active) and 39.8 µM (active), respectively. Further, the activity change, negative = cytotoxicity in test [5] was -118% (active); in test [6], -113% (active); in test [7], -106% (active). For the same compound, the Potency result in [8] is “inactive”. In addition, the activation in test [13] was 10.8%. Further, the max response in test [14] was -3.35%.

For `Cc1ccc2ccccc2c1C`, the Potency in [1], in test [2], in [3] and in test [4] was > 92 µM throughout. Further, the activation in test [13] is 1.49%. Further, in test [14], the max response is 9.36%.

For the compound `COC[C@H]1OC(=O)c2coc3c2[C@@]1(C)C1=C(C3=O)[C@H]2CCC(=O)[C@@]2(C)C[C@H]1OC(C)=O`, the compound was classed as inactive in test [15] and in test [16]. The Potency entry in test [17] is “inactive”.

In the case of `Oc1cc2c(cc1O)[C@H]1c3ccccc3CN[C@H]1CC2`, the Potency entry in test [17] was “inactive”.

As to `C1CCC(N=C(NC23CC4CC(CC(C4)C2)C3)N2CCOCC2)CC1`, the result in test [15] and in test [16] was inactive.

With `O=C1C(SCCO)=C(SCCO)C(=O)c2ccccc21`, the result in test [15] and in test [16] was inactive.

Regarding `N=C(N)SCCc1cccc(CCSC(=N)N)c1`, the call in test [15] was inactive. Also, the Potency result in test [18] was “inactive”.

With `CC(=O)NCCc1ccc(O)c(O)c1`, the compound was called inactive in test [15] and in test [16]. Besides, the Potency result in [18] was “inactive”.

As to `CCCn1c(=O)c2[nH]c(-c3ccc(OCC(=O)Nc4ccc(C#N)cc4)cc3)nc2n(CCC)c1=O`, the outcome in [15] and in test [16] was inactive. Besides, the Potency result in test [18] is “inactive”.

`NCCC(=O)NCCc1cnc[nH]1`: the call in test [15] and in [16] was inactive. In addition, the Potency entry in [18] was “inactive”.

On to `O=C(Cc1ccc(Cl)c(Cl)c1)OCCN1CCCC1`, for which the outcome in test [15] and in [16] was inactive. Besides, the Potency entry in test [18] was “inactive”.

For `NC(=NCCC[C@H](N)C(=O)O)NO`, the compound was classed as inactive in test [15] and in test [16]. Moreover, the Potency result in test [18] is “inactive”.

As to `COC(=O)c1c(-c2cc(OC)c(OC)c(OC)c2)c2ccc(OCc3ccccn3)cc2c(=O)n1-c1ccc(N)cc1`, the outcome in [15] and in test [16] was inactive. In addition, the Potency entry in test [18] was “inactive”.
